Screening data: PubChem BioAssay, National Center for Advancing Translational Sciences (NCATS)
Tau fluor cs = counter-screen for tau fibril formation inhibitors | tau K18 P301L Alexa594 fluorescence, heparin fibrillization | Potency, µM (highest dose often 57.7 µM), without a hit: at the highest dose activity change, negative = decrease | 0.93% of 280,000 active | AID 1463; further: nearly all actives have a fitted effect of over 55% in size
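Human tau K18 P301L (15 uM unlabeled, 0.24 uM Alexa 594-labeled) in 100 mM sodium acetate pH 7 with 20 uM heparin, 6 hr at 37 C. ThT 30 uM added, 1 hr ambient; Alexa 594 FP and total fluorescence read at 555/632 nm.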
Tau fibril ThT = blocks human tau fibril formation measured by thioflavin T; recombinant tau K18 P301L, heparin-induced fibrillization, ThT fluorescence; Potency, µM (highest dose often 57.4 µM), without a hit: at the top dose activity, negative = inhibition, usual class: inhibitors; 2.1% of 270,000 active; further: nearly all actives have a fitted effect of over 55% in size
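ThT emission at 510 nm, taken 1 hr after adding 30 uM dye, quantifies aggregates formed when 20 uM heparin acts on human tau K18 P301L for 6 hr at 37 C.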
ALDH1A1 block = inhibitors of human aldehyde dehydrogenase 1A1 | AID 1030 | Potency, µM (titrated, usually from 75.3 µM), for the others: at the top dose activity, negative = inhibition, most hits filed as inhibitors | P00352 | Purified ALDH1A1, NADH fluorescence, propionaldehyde substrate | 7.3% of 220,000 active; active means well fitted inhibition curve with a large enough effect, not every such curve was filed as active; inconclusive means small, poorly fitted or top-dose-only effect, or another doubt; inactive means no such curve, though single readings can be large or run the other way;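 further: plate controls were no enzyme wells and a reference inhibitor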
Target sequence (P00352 whole entry, looked up): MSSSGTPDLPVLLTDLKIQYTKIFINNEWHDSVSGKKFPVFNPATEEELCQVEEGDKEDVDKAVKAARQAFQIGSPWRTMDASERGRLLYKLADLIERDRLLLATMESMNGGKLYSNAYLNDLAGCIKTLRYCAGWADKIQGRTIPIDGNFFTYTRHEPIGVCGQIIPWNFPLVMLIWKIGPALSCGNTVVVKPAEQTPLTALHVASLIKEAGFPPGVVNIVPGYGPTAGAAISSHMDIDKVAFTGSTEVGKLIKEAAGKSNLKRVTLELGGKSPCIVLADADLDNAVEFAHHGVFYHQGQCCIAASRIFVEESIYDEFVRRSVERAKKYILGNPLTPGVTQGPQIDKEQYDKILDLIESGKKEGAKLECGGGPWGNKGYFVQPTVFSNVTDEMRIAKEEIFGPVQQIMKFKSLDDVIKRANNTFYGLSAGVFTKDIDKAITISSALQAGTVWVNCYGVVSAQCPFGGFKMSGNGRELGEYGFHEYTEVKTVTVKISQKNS
HPGD block = blocks human HPGD enzyme activity. P15428. Potency, µM, for the others: at the top dose activity change, negative = inhibition, most hits filed as inhibitors. 4.3% of 150,000 active. AID 894. purified HPGD, NADH fluorescence kinetic, PGE2 substrate; active means well fitted inhibition curve with a large enough effect, not every such curve was filed as active; inconclusive means small, poorly fitted or top-dose-only effect, or another doubt; inactive means no such curve, though single readings can be large or run the other way
Target sequence (P15428 whole entry, looked up): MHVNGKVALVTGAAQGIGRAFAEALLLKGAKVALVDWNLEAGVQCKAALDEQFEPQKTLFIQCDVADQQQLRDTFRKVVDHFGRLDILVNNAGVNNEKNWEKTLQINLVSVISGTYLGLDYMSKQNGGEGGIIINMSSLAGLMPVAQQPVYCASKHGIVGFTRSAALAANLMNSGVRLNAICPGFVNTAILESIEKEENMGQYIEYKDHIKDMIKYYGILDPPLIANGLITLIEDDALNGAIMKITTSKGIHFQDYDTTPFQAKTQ
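20 nM HPGD preincubated 15 min at room temperature with compound in 50 mM Tris-HCl pH 8, 0.01% Tween 20. Started with 1 mM NAD+ and 30 uM prostaglandin E2; NADH fluorescence (360/450 nm) read 5 times over 30-s intervals, last minus first.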
JMJD2E inh = blocks human JMJD2E demethylase activity. B2RXH2. JMJD2E catalytic domain, FDH-coupled NADH fluorescence (FDH is formaldehyde dehydrogenase). Potency, µM (highest dose often 57.1 µM), for the others: at the highest dose activity change, negative = inhibition, hits mostly inhibitors. 1.6% of 230,000 active. AID 2147; active means well fitted inhibition curve with a large enough effect, not every such curve was filed as active; inconclusive means small, poorly fitted or top-dose-only effect, or another doubt; inactive means no such curve, though single readings can be large or run the other way;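 further: 0% = wells with enzyme and -100% = buffer wells without enzyme; nearly all actives have a fitted effect of over 50% in size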
Tau fibril FP = blocks human tau fibril formation measured by polarization; 0.39% of 280,000 active; K18 P301L tau heparin fibrillization, Alexa594 FP, 6 h; Potency, µM (doses to about 57.7 µM), inactives show at the top dose activity, negative = inhibition, actives largely listed as inhibitors; further: nearly all actives have a fitted effect of over 55% in size
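Heparin (20 uM) drove fibril formation of recombinant tau K18 P301L, 15 uM unlabeled with 0.24 uM Alexa 594 label, for 6 hr at 37 C in 100 mM sodium acetate pH 7. Fluorescence polarization (555/632 nm) read 1 hr after 30 uM ThT.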
Numbers without * were called inactive; ? = inconclusive; nt = not tested or not shown; [ ] = another dose, or the depositor's remark. A selection: hits, their analogues and other compounds. The true share with any hit is near 9.9%. Unless noted, the call rests on the fitted dose curve; in most records, active means well fitted curve in the direction sought with a large enough effect; inconclusive means small, poorly fitted or top-dose-only effect, or another doubt; inactive means no such curve, though single readings can be large; an effect the other way counts as inactive or inconclusive. Unless noted, on the % scale 0 is the no-effect control and ±100 the full control effect; potency means the concentration at half of the fitted maximal effect.

SMILES	Tau fluor cs	Tau fibril ThT	ALDH1A1 block	HPGD block	JMJD2E inh	Tau fibril FP
CSc1nc(N)nc(SC2C=CCCC2)c1C#N (centres undefined)	-14.2%	-10.2%	12.6µM*	-18.7%	-1.5%	-12.3%
CCN=C1SC(CC(N)=O)C(=O)N1CC (centres undefined)	-4.1%[2.34 µM]	-1.5%	?	nt	?	3.1%
COc1ccc(NC(=S)Nc2cccc(C(F)(F)F)c2)c(C)c1	-7.8%	0.6%	-4.4%	nt	5.0%	1.2%
O=C(NC(=S)NNC(=O)c1ccccc1O)c1cccnc1	1.1%	-11.8%	?	nt	20µM*	-2.1%
COc1ccc(CC(=O)OCc2cc3ccccc3[nH]c2=O)cc1	-1.5%	7.8%	?	-29.8%	?	-13.4%
Cc1ccc2nc(NC(=O)c3ccccn3)sc2c1	-14.3%	?	-2.7%	nt	-17.2%	-12.9%
O=c1cc(-c2ccc(F)cc2)nc(SCc2nc(-c3ccc(Cl)cc3)no2)[nH]1	16.1%	11.0%	nt	nt	nt	?
C[C@H]1Cc2c(COc3ccccc3)nc3c(c2CO1)CN(C(=O)c1ccco1)CC3	-18.0%[11.6 µM]	-6.5%[11.5 µM]	2.2%[13.5 µM]	-7.2%	0.2%[11.4 µM]	-1.0%[11.6 µM]
Cc1ccc(C(=O)c2coc3c2C(=O)C(=O)c2ccccc2-3)cc1	?	2.24µM*	20µM*	?	?	?
CCCN(CCC)C(=O)Cn1c(=O)n(-c2ccc(OC)cc2OC)c(=O)c2c3c(sc21)CCC3	-2.0%	-5.6%	nt	nt	nt	10.9%
Cc1ccc2nc(C(O)C(O)c3nc4ccc(C)cc4[nH]3)[nH]c2c1 (centres undefined)	7.4%	7.0%	?	?	0.2%	0.8%
Cc1ccc(CNS(=O)(=O)c2ccc3[nH]c4c(c3c2)CCCCC4)cc1	?	3.0%	nt	nt	nt	?
Cc1cc(C)c2c(N)c3cccc(C)c3nc2n1	-19.4%	?	?	?	?	-3.2%
C/C(=N\Nc1ccc([N+](=O)[O-])cc1)c1ccco1	?	5.01µM*	?	-5.2%	9.8%	9.0%
O=C(CC1(O)C(=O)N(Cc2ccccc2)c2ccccc21)c1ccc2c(c1)OCO2 (centres undefined)	-21.6%	-18.6%	7.08µM*	-5.0%	-1.1%	-6.0%
Cc1c(C(=O)NCc2ccc3c(c2)OCO3)oc2ccc(S(=O)(=O)N3CCCCC3)cc12	-23.4%	-6.0%	-3.0%	-15.5%	?	-3.8%
CN(C)CCOc1cccc(Cl)c1	-0.9%	-1.3%	-9.2%	-4.8%	22.4µM*	-3.7%
Cc1cccc(NC(=O)CC(C)(C)C)c1	-2.4%	-9.3%	-1.8%	15.8µM*	-5.4%	-2.7%
CCOC(=O)CC(NS(=O)(=O)Cc1ccccc1)c1ccc(C)cc1 (centres undefined)	-0.3%	4.1%	-1.9%	4.6%	6.8%	8.9%
Cc1ccc(Cn2ccc(NC(=O)c3nc4ncccn4n3)n2)cc1	2.3%	10.0%	4.6%	-5.7%	0.2%	4.8%
O=C(CN1CCN(Cc2ccccc2)CC1)c1ccc(Br)cc1	-4.9%	?	2.51µM*	-11.6%	1.6%	-7.1%
Cc1ccc(NC(=O)Cn2cc(C(F)(F)F)cc(Cl)c2=O)cc1Cl	1.6%	2.3%	-8.7%	nt	-14.8%	-7.2%
Cc1ccc(/C=C/C(=O)c2ccc(C)cc2)cc1	-2.2%	?	-10.8%	-6.8%	3.2%	6.4%
CCOc1ccc(NC(=O)CC2C(=O)N(c3ccc(Cl)cc3)C(=O)N2Cc2cccs2)cc1 (centres undefined)	-17.6%	?	nt	nt	nt	?
COC(=O)C1=C(Nc2cc(Cl)cc(Cl)c2)CSC1	1.0%	6.1%	nt	nt	-2.9%	3.5%
SMILES	Tau fluor cs	Tau fibril ThT	ALDH1A1 block	HPGD block	JMJD2E inh	Tau fibril FP
Cc1ccc(C2=NN(S(C)(=O)=O)C(c3cccs3)C2)cc1 (centres undefined)	-6.1%	1.6%	-7.6%	-1.1%	-2.3%	5.8%
C[N+](C)(C)C(C1=CCCC1=O)c1ccccc1 (centres undefined)	nt	nt	-14.6%[13.5 µM]	-0.8%	nt	nt
Cc1cc(C)c(S(=O)(=O)N2CCCOC2CNC(=O)C(=O)NCc2ccncc2)c(C)c1 (centres undefined)	-0.3%	-0.4%	8.8%	-7.4%	2.4%	-10.9%
CC(C)(C)C(=O)OCC(=O)C1CCC2C3CCC4=CC(=O)CCC4(C)C3CCC12C (centres undefined)	-8.1%	-8.3%	2.5%	-9.3%	nt	-9.1%
CC(=C/C(=O)O)/C=C/c1ccco1	-19.6%	14.1µM*	?	-9.6%	-6.3%	?
O=C1C(N2CCOCC2)=C(n2nnc3ccccc32)C(=O)c2ccccc21	?	12.6µM*	1.26µM*	?	?	?
CSc1nsc(/C=C/Nc2ccc(C)cc2)c1C#N	11.0%	18.7%	7.51µM*	14.1µM*	1.5%	-2.8%
COc1ccc(-c2cn[nH]c2-c2ccc(OCc3ccc(F)cc3)cc2O)cc1OC	8.91µM*[quencher]	-14.9%	nt	nt	?	?
Cc1cc(C(=O)N/N=C/c2ccncc2)c(C)o1	-13.5%	-13.7%	nt	nt	6.4%	-10.2%
O=c1c(O)c(-c2ccc(O)cc2O)oc2cc(O)cc(O)c12	28.2µM*[quencher]	12.6µM*	-12.7%	-24.4%	25.1µM*	?
O=C(NN=C1CCCCCCCCCCC1)c1cccc(S(=O)(=O)N2CCOCC2)c1	0.0%	1.5%	12.6µM*	-16.9%	33.7%	1.2%
CC(=O)NCc1ccc(S(=O)(=O)NC(C(=O)O)C(C)C)cc1 (centres undefined)	-10.4%	25.1µM*	-3.5%	nt	9.0%	?
CSc1nnc(C)c(/C=C/Nc2ccc(Cl)cc2)n1	-29.9%	15.8µM*	-1.7%	-11.7%	-8.4%	7.7%
COc1ccc(/C=C(/C(=O)c2cccs2)N2C=CC=CC2=C(C#N)C#N)cc1	-29.4%	28.2µM*	?	nt	-20.8%	?
CCSc1nc2c(c(=O)[nH]1)C(c1ccc(C)cc1)C1=C(CCCC1=O)N2 (centres undefined)	-6.0%	0.1%	3.7%	nt	?	-4.1%
COC(=O)c1ccc(N2C(=O)CC(SCCN)C2=O)cc1 (centres undefined)	0.5%	-1.6%	12.6µM*	-6.1%	-4.6%	-5.6%
Cc1ccc(O)c(C(=O)c2cnn(C(=O)Cc3csc(C)n3)c2)c1	-7.5%	?	1.12µM*	-11.6%	-2.9%	-5.3%
C/C(CC(=O)Nc1ccccn1)=N\NC(=O)c1ccc2ccccc2c1	-6.5%	?	5.62µM*	-16.0%	4.7%	2.8%
N#CC1=C(S)N(c2ccc(F)cc2)C2(CCCCC2)NC1=O	-17.7%	31.6µM*	-2.3%	nt	-5.2%	28.2µM*
N#CC(C#N)=C1C=CC=CN1/C(=C\c1ccco1)C(=O)c1ccc(Br)cc1	-27.7%	11.2µM*	?	15.8µM*	-5.4%	?
